Assay outcomes deposited in PubChem by National Center for Advancing Translational Sciences (NCATS).
Most compounds without a hit are left out; they make up all but 12% or so of the library.
Marburg entry inh = inhibitors of Marburg virus binding or cell entry | AID 540276 | Potency, µM (doses to about 37.8 µM), hits mostly inhibitors | 1.8% of 300,000 active | Marburg virus pseudotyped entry inhibition, cell reporter; calls by dose curve; tested in HEK293 cells
LASV entry inh = inhibitors of Lassa virus binding or cell entry | Lassa virus pseudotype entry inhibition, cell reporter | Potency, µM (top dose mostly 37.9 µM), usual class: inhibitors | 1.2% of 300,000 active | AID 540256; calls by dose curve; tested in HEK293 cells; note: nearly all actives have a fitted effect of over 50% in size
Cycloheximide cs = counter-screen for Shiga toxin inhibitors: cycloheximide protein synthesis inhibition. cell reporter, cycloheximide protein synthesis inhibition counterscreen. max response, %. 12% of 300,000 active; in the data active = max response mostly above about 13%, no sharp cut-off; inactive = mostly below about 14%; note: read at 38.3 µM for the half of the compounds with a filed dose
Shiga toxin inh = inhibitors of Shiga toxin in Vero cells; Vero cells, Shiga toxin protein synthesis inhibition reporter; inhibition, % at 38.7 µM; 9.2% of 290,000 active; in the data active = inhibition mostly above about 28%, no sharp cut-off; inactive = mostly below about 43%
A number is an active result; i = inactive; ? = inconclusive; nt = not tested or not shown.

SMILES	Marburg entry inh	LASV entry inh	Cycloheximide cs	Shiga toxin inh
Nc1ccc(N=Nc2ccccc2)c2ccccc12	i	i	22	i
CN(Cc1nc(-c2cccs2)no1)CC(O)c1ccccc1 (centres undefined)	i	i	44	56
C=CCCC(=O)NC1CC(C)(C)Cc2c1cnn2-c1ccc(OC)cc1 (centres undefined)	nt	nt	i	i
Cc1ccc(C2=NS(=O)(=O)N(C)C(C(=O)N3CCOCC3)=C2)cc1	nt	nt	i	i
CCCCN(CC)CCCNC(=O)c1nn(-c2ccc(OC)cc2)c(=O)c2c1c1ccccc1n2C	i	i	nt	nt
Cn1cnnc1SCC(C)(C)NS(=O)(=O)c1ccc(Cl)cc1	i	i	i	i
O=C(CSc1cccs1)Nc1ccc(Cl)cc1	i	i	54	50
O=C(NCCN1CCOCC1)c1cc(-c2cccc(O)c2)on1	i	i	i	i
COc1ccc(NC(C)c2ccccc2)cc1 (centres undefined)	i	i	35.3	84.1
COC(=O)Cc1c(C)c2ccc(OCC(=O)N3CCCC(C)C3)c(C)c2oc1=O (centres undefined)	nt	nt	i	i
COC(=O)c1ccc2nc(NC(=O)C3CCCCC3)sc2c1	?	i	24	i
Cc1ccnc(NC(=O)c2cc([N+](=O)[O-])cc([N+](=O)[O-])c2)c1	i	i	i	i
N#Cc1c(Cl)nsc1NC(=O)c1ccccc1	nt	nt	31	132
Cc1cc(C)n2nc(CNS(=O)(=O)c3ccc(F)c(C)c3)nc2n1	nt	nt	i	i
CCN(CC)c1ccc(/C=C/c2cccc[n+]2C)c(OC)c1	2.8µM	?	i	i
COCCCNC(=S)N(CCO)Cc1cc2cc3c(cc2[nH]c1=O)OCO3	i	i	i	i
COC(=O)c1ccc(CSc2nc(-c3ccccc3)cs2)o1	?	i	22	i
CCC(=O)Nc1sc2c(c1C#N)CCCCC2	i	i	36	72
COc1ccc(NC(=O)C(OC(=O)c2cnccn2)c2ccccc2)cc1Cl (centres undefined)	i	i	17	i
CSCCC(NC(=O)c1ccco1)C(=O)N1CCN(C(c2ccccc2)c2ccccc2)CC1 (centres undefined)	?	i	nt	nt
COc1ccccc1C(=O)N1CCc2ccccc21	i	i	i	i
COc1ccc(NCc2cccn2-c2nnc(N3CCC(C)CC3)s2)c(OC)c1	nt	i	nt	nt
CCCC1CC(C(=O)NC(C(C)Cl)C2OC(SC)C(O)C(O)C2O)N(C)C1 (centres undefined)	nt	nt	i	i
Cc1nn(C(=O)c2ccccc2)c(C)c1S(=O)(=O)N1CCOCC1	nt	i	nt	nt
CCN(CC)c1ccc(/C=N/Nc2ccccc2)c(O)c1	?	i	22.6	i
SMILES	Marburg entry inh	LASV entry inh	Cycloheximide cs	Shiga toxin inh
O=C(NCCOc1ccccc1)c1ccc2c(c1)OCO2	?	?	i	i
CCCCN(CC)C(=O)c1ccc(Cl)c(Cl)c1	i	i	14.4	i
COc1ccc(CC(=O)N/N=C/c2sccc2C)cc1	i	i	i	i
Cc1nn(-c2ccccc2)c2sc(C(=O)N(CC(=O)NC(C)(C)C)Cc3ccco3)cc12	?	?	19.4	i
N#CC1(NC(=O)COC(=O)c2nccnc2N)CCCCC1	i	i	nt	nt
CN(C)c1ccc(NC(=O)c2cnsn2)cc1	?	7.1µM	i	i
Cc1ccc(S(=O)(=O)N2CCN(c3ncnc4scc(-c5ccc(F)cc5)c34)CC2)cc1	?	i	nt	nt
Cc1cccc(OCCSc2ncnc3nc[nH]c23)c1	i	i	14.8	i
Cc1cc(C)c(NC(=O)Nc2ccc3c(c2)OCO3)c(C)c1	i	i	37	82
Cc1oc(-c2ccccc2)nc1Cn1c(=O)cc(-c2ccccc2)c2c(C)nn(C)c21	nt	i	nt	nt
CC(OC(=O)CCCN=C1NS(=O)(=O)c2ccccc21)C(=O)Nc1ccccc1F (centres undefined)	?	i	nt	nt
COc1cccc(N=Cc2c(O)c3ccccc3oc2=O)c1	i	i	21	i
O=c1cc(-c2cccc([N+](=O)[O-])c2)[nH][nH]1	i	i	i	i
Cc1cc(C(=O)CCl)c(C)n1Cc1ccco1	?	?	i	i
CCOC(=O)c1c(-c2ccccc2)csc1NC(=O)/C(C#N)=C/c1ccc(O)c(OC)c1	i	i	i	i
COC(=O)c1ccc(C)c(NC(=O)C(CCSC)NC(=O)c2cc(OC)c(OC)c(OC)c2)c1 (centres undefined)	i	i	i	i
Cc1nonc1C(=O)N/N=C/c1ccncc1	nt	nt	28.6	50.9
O=C(NCCc1ccc(Cl)cc1)c1ccc2nccnc2c1	nt	nt	52.2	67.0
C/C(=N\NC(=O)c1cc(Br)ccc1O)c1cccs1	?	i	37	126
COc1ccc(/C=N/Nc2ccccc2C(=O)O)cc1Cn1cc([N+](=O)[O-])cn1	i	i	46	56
O=C(CCSc1nc2ccccc2o1)Nc1ccccc1	nt	nt	i	i
O=C(NCC1CCCO1)c1cc2ccccc2oc1=O (centres undefined)	i	i	36.8	95.8
CN(CCc1ccccc1)Cc1ccccc1[N+](=O)[O-]	i	i	17.2	i
CC(=O)Nc1c(-c2cc(=O)oc3cc(C)ccc23)oc2ccccc12	nt	nt	i	i
C/C(CC(=O)Nc1ccc(Cl)c(C(F)(F)F)c1)=N\NC(=O)c1cnccn1	?	?	41	74
SMILES	Marburg entry inh	LASV entry inh	Cycloheximide cs	Shiga toxin inh
COC(=O)c1ccc(C2C(C(=O)Nc3ccc(C)cc3C)=C(C)Nc3ncnn32)cc1 (centres undefined)	i	nt	i	i
Cc1cc(C)cc(NC(=S)NCc2cccs2)c1	?	i	i	26
CC(=O)Nc1c(C)nn(-c2ccc([N+](=O)[O-])cc2)c1C	i	i	i	i
Cc1ccc(N2C(=O)Nc3ccc(Br)cc3C2(O)C(=O)NCCN(C)C)cc1C (centres undefined)	i	i	i	i
C=CCn1c(SCc2ccccc2Cl)nnc1-c1sc2nc(C)cc(C)c2c1N	i	nt	i	i
Nc1c(C(=O)N/N=C/c2ccc(OCc3ccccc3)cc2)cnn1-c1ccccc1	nt	nt	i	i
CCOC(=O)C1CCN(C(=O)CSCc2nc(-c3ccc(OCC)cc3)oc2C)CC1	?	?	15.4	i
COc1ccc(Cl)cc1NC(=O)CSc1ccc(-c2sc(C)nc2C)nn1	nt	i	nt	nt
CN(Cc1ccc(F)cc1)C(=O)C(Cc1ccccc1)NC(=O)c1ccccc1 (centres undefined)	?	i	nt	nt
CC(C)N1C(=O)S/C(=C/c2ccc3c(c2)n(C)c(=O)n3C)C1=O	?	i	i	i
CC(C)CCNC(=O)NC(=O)COC(=O)C1CCN(S(=O)(=O)c2ccccc2F)CC1	i	i	i	i
O=C(OCc1cccc(Cl)c1)c1cc(S(=O)(=O)N2CCCCC2)ccc1N1CCOCC1	11µM	?	i	i
CCOC(=O)C1CCCN(C(=O)CSCc2ccccc2)C1 (centres undefined)	i	i	44.2	52.2
O=C(NCc1ccccc1)c1cc2nc(C3CC3)cc(C(F)(F)F)n2n1	?	i	i	i
C=C(C)C1CCC(C)=CC1c1c(O)cc(O)cc1CCCCC (centres undefined)	nt	nt	i	i
Cc1cc(=O)oc2c(C)c3occc3cc12	i	i	i	nt
COc1cc(CNCCc2ccccc2)ccc1OCC(=O)NC(C)(C)C	11µM	i	i	i
CCc1nnc(NC(=O)Cc2ccc(Br)cc2)s1	i	nt	i	i
CN1CCN(C(c2cccs2)c2nnnn2Cc2ccc(F)cc2)CC1 (centres undefined)	i	i	i	i
